In the library only some 2.6% were active in any assay of this set; here they are far more common.
TRPV1 ag: agonists of human vanilloid receptor 1 (TRPV1). TRPV1-expressing cells, Fluo-8 calcium influx, agonist mode. AID 540275. hit rate 0.19% among 320,000. Q8NER1. activation, % at 8.33 µM; in the data active = activation above about 80%; inconclusive = between about 30% and that limit; also: 0% is about no effect
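Cells expressing TRPV1 were dye-loaded with Fluo-8 and read kinetically: 10 s baseline, 3 min after compound (agonist portion), then 2 min after EC20 capsaicin (allosteric enhancer portion). Calcium-bound dye fluorescence at 480/520 nm.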
KCNH2 3.1 inh: KCNH2 3.1 (human) potassium channel inhibition; U2OS KCNH2 3.1, thallium flux FluxOr; stronger effect = lower value; activity change, % (tested at about 1.8 µM); hit rate 0.95% among 340,000; AID 720553;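 active = maximum activity change below -70%; inconclusive = maximum activity change from -70% to -50%; inactive = maximum activity change above -50%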;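 also: thallium influx rate constant from kinetic fluorescence after stimulation buffer; % is scaled to controls: 0 for no effect and ±100 for the full control effect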
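Steps: virus added to U2OS suspension (4 h, RT, dark); medium with 10% FBS added, cells plated, 37 C overnight; FluxOr/Red40 loading buffer 45 min RT; stimulation buffer, 2 min kinetic read; rate constant normalized.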
TRPV1 PAM: enhances activation of the human vanilloid receptor TRPV1; Q8NER1; TRPV1-expressing cells, Fluo-8 calcium influx, capsaicin EC20 potentiation; potentiation, % at 8.33 µM; hit rate 0.02% among 320,000; in the data active = potentiation above about 80%; inconclusive = between about 30% and that limit; also: 0% is about no effect
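Cells expressing TRPV1 were dye-loaded with Fluo-8 and read kinetically: 10 s baseline, 3 min after compound (agonist portion), then 2 min after EC20 capsaicin (allosteric enhancer portion). Calcium-bound dye fluorescence at 480/520 nm.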
hERG WT inh: blocks the wildtype human KCNH2 potassium channel | Q12809 | U2OS, BacMam KCNH2, thallium flux FluxOr; stronger effect = lower value | activity change, % at 1.84 µM | hit rate 0.37% among 340,000;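 active = maximum activity change below -70%; inconclusive = maximum activity change between -70% and -50%; inactive = maximum activity change above -50%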; also: % is scaled to controls: 0 for no effect and ±100 for the full control effect
Target sequence (Q12809 whole entry, looked up): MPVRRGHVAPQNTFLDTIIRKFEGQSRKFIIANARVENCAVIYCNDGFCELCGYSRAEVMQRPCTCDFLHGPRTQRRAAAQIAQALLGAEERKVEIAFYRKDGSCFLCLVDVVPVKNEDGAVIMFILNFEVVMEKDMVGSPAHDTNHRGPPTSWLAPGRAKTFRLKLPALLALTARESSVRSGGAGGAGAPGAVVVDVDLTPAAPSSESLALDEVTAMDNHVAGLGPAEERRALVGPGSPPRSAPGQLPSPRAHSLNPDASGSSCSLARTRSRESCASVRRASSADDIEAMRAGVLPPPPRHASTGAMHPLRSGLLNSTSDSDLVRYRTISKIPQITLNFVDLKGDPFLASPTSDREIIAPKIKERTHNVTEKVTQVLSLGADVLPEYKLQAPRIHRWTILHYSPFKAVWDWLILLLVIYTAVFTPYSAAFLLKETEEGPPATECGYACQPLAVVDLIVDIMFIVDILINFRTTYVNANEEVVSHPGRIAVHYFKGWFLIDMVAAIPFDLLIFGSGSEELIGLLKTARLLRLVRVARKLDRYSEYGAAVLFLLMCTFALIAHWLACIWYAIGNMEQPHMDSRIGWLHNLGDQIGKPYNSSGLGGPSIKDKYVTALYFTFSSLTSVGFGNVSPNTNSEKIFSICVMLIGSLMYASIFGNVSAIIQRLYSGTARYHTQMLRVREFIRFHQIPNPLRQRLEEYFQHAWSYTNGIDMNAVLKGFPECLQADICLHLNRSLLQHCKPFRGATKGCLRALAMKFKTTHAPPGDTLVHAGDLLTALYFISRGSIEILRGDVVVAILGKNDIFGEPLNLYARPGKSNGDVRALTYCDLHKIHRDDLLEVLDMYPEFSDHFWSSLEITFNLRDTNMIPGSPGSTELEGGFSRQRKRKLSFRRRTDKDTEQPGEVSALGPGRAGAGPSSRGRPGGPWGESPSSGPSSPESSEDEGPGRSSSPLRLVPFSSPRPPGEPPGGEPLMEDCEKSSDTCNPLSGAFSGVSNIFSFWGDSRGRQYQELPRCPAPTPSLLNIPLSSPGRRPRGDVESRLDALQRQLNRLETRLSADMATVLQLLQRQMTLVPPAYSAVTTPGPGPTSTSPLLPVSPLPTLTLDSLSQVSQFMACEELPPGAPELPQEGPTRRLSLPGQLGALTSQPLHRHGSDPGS
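U2OS cells were transduced with wild-type KCNH2 virus (2.03 x 10^8 / mL) for 4 h at room temperature, then cultured overnight at 37 C. Thallium flux was read with FluxOr dye. Rate constants were normalized to DMSO controls.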
ClpP mod: qHTS Assay for Activators of ClpP; ATP-dependent Clp protease proteolytic subunit (Bacillus subtilis (strain 168)), P80244; purified B. subtilis ClpP, FRET peptide cleavage, 20 min; Potency, µM (highest dose often 57.5 µM), inactives show at the top dose activity change, negative = active; hit rate 1.9% among 340,000; AID 651965, 2013; active = well fitted falling curve with a large enough effect; inconclusive = small, poorly fitted or top-dose-only effect; inactive = no such curve, though single readings can be large or run the other way; also: potency is read from the fitted curve at half-maximal effect; the source files actives as falling curves though it sought activators and does not explain the sign; nearly all actives have a fitted effect of over 65% in size
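Purified B. subtilis ClpP, 10 microg/mL final in Tris/HCl pH8 with KCl, BSA, glycerol and Tween-20, cleaved an Abz/nitrotyrosine-quenched decapeptide. Fluorescence (ex 320, em 430) was read at 0 and 20 min at room temperature. Delta was normalized to 5.8 microM ADEP and DMSO/no-enzyme controls.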
p53 reactivator: re-activators of mutant p53; Potency, µM (series often up to 92.2 µM), for inactives: top-dose activity change, positive = activation, actives largely listed as activators; H1299 p53-A138V BP100-luciferase reporter, luminescence, 24 h; hit rate 0.063% among 320,000; AID 504706; active = well fitted activation curve with a large enough effect; inconclusive = small, poorly fitted or top-dose-only effect; inactive = no such curve, though single readings can be large or run the other way; also: potency is read from the fitted curve at half-maximal effect; % of control where 0% means no effect; nearly all actives have a fitted effect of over 45% in size
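p53-null H1299 cells stably carrying temperature-sensitive p53-A138V and a BP100-luciferase reporter were pinned with compounds (4-point, 1:5 series) and held 24 hrs at 37 deg C. Luminescence was read 10 min after detection reagent.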
Active calls of the source: *.

What do the screens show for `COC(=O)c1ccc(NC(=O)CC2C(=O)N(c3cccc(OC)c3)C(=O)N2Cc2ccco2)cc1` (stereo not drawn)?
ClpP mod: -1%

Results for O=C(Nc1ccc(Cl)cc1)c1ccc2c(c1)N(Cc1ccccc1)C(=O)c1ccccc1S2(=O)=O ?
ClpP mod: -9%

How did CCn1nc(C)c(CN2CCC(n3nccc3NC(=O)c3ccccc3OC)CC2)c1C do in these assays?
TRPV1 ag: -5; KCNH2 3.1 inh: -15; TRPV1 PAM: -23; hERG WT inh: 25; ClpP mod: -2%; p53 reactivator: 19%

How did OC1(C(F)(F)F)CC(c2ccc3ccccc3c2)=NO1 (stereo not drawn) do in these assays?
TRPV1 ag: 13; KCNH2 3.1 inh: 17; TRPV1 PAM: -8; hERG WT inh: 0; ClpP mod: -4%; p53 reactivator: 35µM*

How did CCCCS(=O)CC(O)CSc1nc(-c2ccc(OC)cc2)cc(-c2ccccc2)c1C#N (stereo not drawn) do in these assays?
ClpP mod: 4%

Results for COc1ccc(C(=O)N/N=C\C(C)=C\c2ccccc2)cc1OC ?
KCNH2 3.1 inh: -98*; hERG WT inh: 2; ClpP mod: 29%

How did O=C(NCc1ccccc1Cl)C1CCCN(C(=O)c2cnn(-c3ccc(F)cc3)c2-n2cccc2)C1 (stereo not drawn) do in these assays?
ClpP mod: -2%

Results for O=C(c1cccc(S(=O)(=O)N2CCOCC2)c1)N(Cc1ccc(F)cc1)Cc1ccco1 ?
TRPV1 ag: 15; KCNH2 3.1 inh: -135*; TRPV1 PAM: -1; hERG WT inh: 42; ClpP mod: 0%; p53 reactivator: 12%

What do the screens show for `O=C(CCCn1c(=O)c2sccc2n(Cc2cc(=O)n3ccccc3n2)c1=O)NCc1ccco1`?
TRPV1 ag: -2; KCNH2 3.1 inh: 7; TRPV1 PAM: -6; hERG WT inh: -1; ClpP mod: -14%; p53 reactivator: 1%

Results for O=C(NC1CCCC1)c1cnn2c1NC(=C1CC1)C=C2C(F)F ?
ClpP mod: -4%

What do the screens show for `Cc1ccc(C(=O)NCCN2C3=NC[C@H](Cc4ccc(O)cc4)N3C[C@H]2Cc2ccc(O)cc2)cc1Br`?
TRPV1 ag: -3; KCNH2 3.1 inh: -9; TRPV1 PAM: 1; hERG WT inh: -3; ClpP mod: -1%; p53 reactivator: -2%

Results for C=C1C=C(C)n2ncc(C(=O)N(CCc3ccccc3)Cc3ccccc3)c2N1 ?
ClpP mod: 5%

What do the screens show for `CCOC(=O)c1nn(-c2ccc(Cl)cc2)c2nc(-c3ccc(C)cc3)c(C#N)c(=O)n12`?
TRPV1 ag: -3; KCNH2 3.1 inh: -4; TRPV1 PAM: 1; hERG WT inh: 3; ClpP mod: 25µM*; p53 reactivator: 9%

What do the screens show for `COc1ccc(CN2C(=O)N(c3ccc(F)cc3)C(=O)C2CC(=O)Nc2cc(OC)cc(OC)c2)cc1` (stereo not drawn)?
ClpP mod: -1%

Results for CCN(CC)C(=O)c1ccc2nc3ccccc3nc2c1 ?
TRPV1 ag: -2; KCNH2 3.1 inh: 6; TRPV1 PAM: 0; hERG WT inh: -13; ClpP mod: 0%; p53 reactivator: inconclusive

What do the screens show for `c1ccc(CC[n+]2ccncc2)cc1`?
ClpP mod: -1%

What do the screens show for `FC(F)(F)c1cc(-c2ccco2)nc(-n2nnc3ccccc32)n1`?
TRPV1 ag: 4; KCNH2 3.1 inh: 13; TRPV1 PAM: 14; hERG WT inh: -2; ClpP mod: 28µM*; p53 reactivator: 2%

How did CCOc1ccc(CNC(=O)c2ccc(Sc3ccc(C)cc3)c(N)c2)cc1OC do in these assays?
ClpP mod: 4%

What do the screens show for `Cc1ccc2nc(NC(=O)C3CCN(S(=O)(=O)c4cccs4)CC3)sc2c1`?
TRPV1 ag: 5; KCNH2 3.1 inh: -80*; TRPV1 PAM: -20; hERG WT inh: 9; ClpP mod: -4%; p53 reactivator: inconclusive

Results for COc1ccc(NC(=O)c2cc(Cl)ccc2Cl)c([N+](=O)[O-])c1 ?
TRPV1 ag: 1; KCNH2 3.1 inh: -2; TRPV1 PAM: -2; hERG WT inh: -13; ClpP mod: 28µM*; p53 reactivator: -10%

How did CCOc1ccc(C(=O)Nc2ccc(N3CCN(C)CC3)cc2)cc1Br do in these assays?
TRPV1 ag: 6; KCNH2 3.1 inh: -6; TRPV1 PAM: -5; hERG WT inh: 15; ClpP mod: 18µM*; p53 reactivator: 12%

Results for Cc1cc(NS(=O)(=O)c2ccc(NC(=O)C(C)Oc3ccc4c(C)cc(=O)oc4c3)cc2)no1 (stereo not drawn) ?
TRPV1 ag: 2; KCNH2 3.1 inh: -5; TRPV1 PAM: 4; hERG WT inh: -7; ClpP mod: 25µM*; p53 reactivator: -10%

Results for Nc1nc(N2CCCCC2)nc2ccccc12 ?
TRPV1 ag: 2; KCNH2 3.1 inh: 12; TRPV1 PAM: 0; hERG WT inh: 8; ClpP mod: 18µM*; p53 reactivator: inconclusive

Results for O=C(OCc1cn([C@H]2C[C@H](c3ccccc3)N(Cc3cccs3)C[C@@H]2O)nn1)c1ccccc1 ?
KCNH2 3.1 inh: 9; hERG WT inh: -1; ClpP mod: 0%

What do the screens show for `c1ccc(-c2noc(-c3cccnc3)n2)cc1`?
TRPV1 ag: 4; KCNH2 3.1 inh: 4; TRPV1 PAM: -3; hERG WT inh: -24; ClpP mod: -2%

How did CC(C(=O)Nc1ccccc1-c1ccccc1)N1CCN(Cc2ccccc2)CC1 (stereo not drawn) do in these assays?
TRPV1 ag: -4; KCNH2 3.1 inh: -76*; TRPV1 PAM: -24; hERG WT inh: -18; p53 reactivator: -2%

Results for O=C(Nc1ccccc1)c1cc(-c2ccccc2Cl)no1 ?
TRPV1 ag: 85*; KCNH2 3.1 inh: -12; TRPV1 PAM: -6; hERG WT inh: 16; ClpP mod: -9%; p53 reactivator: 20%

What do the screens show for `Cc1cc(N)n2ncc(-c3cccc(Br)c3)c2n1`?
TRPV1 ag: -2; KCNH2 3.1 inh: 11; TRPV1 PAM: 13; hERG WT inh: 1; ClpP mod: 18µM*; p53 reactivator: inconclusive

Results for Cc1ccc(CNc2oc(-c3ccco3)nc2C#N)cc1 ?
TRPV1 ag: 21; KCNH2 3.1 inh: 1; TRPV1 PAM: -11; hERG WT inh: 2; ClpP mod: 16µM*; p53 reactivator: -2%
